The source made the active and inactive calls. The calls were made as follows: active = hit-call score of the fitted dose curve at least 0.9, where 1 is the maximum; inconclusive = response in the unintended direction; inactive = score below 0.9.

The test is described as follows: LTEA_HepaRG_LDH_cytotoxicity: Cytotoxicity Assessment in the Life Technologies and Expression Analysis (LTEA) Assay (AID 2283563). As for the experimental part:
LTEA_HepaRG is a cell based, multiplexed-readout assay that uses HepaRG, a human liver cell line, with measurements taken at 48 hours after chemical dosing on a 96-well plate.LTEA_HepaRG_LDH_cytotoxicity is one of 102 assay component(s) measured in the LTEA HepaRG cell culture assay. It is a marker of cell viability / cytotoxicity.Data from the assay component LTEA_HepaRG_LDH_cytotoxicity was analyzed into 1 endpoint. This assay endpoint, LTEA_HepaRG_LDH_cytotoxicity, was analyzed in the positive fitting direction relative to DMSO as the negative control and baseline of activity. Using a type of inducible reporter, measures of mRNA induction for loss-of-signal activity can be used to understand cell death. To generalize the intended target to other relatable targets, this assay endpoint is annotated to the cell cycle intended target family, where the subfamily is proliferation.
A total of 1060 chemcials from the ToxCast library were tested in eight-point concentration-response experiments. Cell culture and cytotoxicity assays were conducted at Thermo Fisher Scientific's Custom Services facility (Madison, WI). A single lot of human HepaRG cells (Thermo Fisher Scientific, Frederick, MD) was used for the cell culture experiments. 96-well format collagen type I coated plates of human HepaRG cells were prepared using established methods. Briefly, cryopreserved HepaRG cells were thawed, plated at a density of approximately 100,000 cells/well in HepaRG Thaw, Plate, and General Purpose media (HPRG770, Thermo Fisher Scientific), and incubated for 48 hours. 0.5% DMSO was selected as vehicle control to balance the requisite need of DMSO in HepaRG cultures to maintain differentiation (for example, baseline metabolism, proportions of hepatocytes vs. cholangiocytes), while enabling further hepatic receptor pathway activation (for example, PXR and CAR) in response to chemical exposure. 48 hours after plating, the culture medium was replaced with HepaRG Serum-Free Incudtion Media. Cells were exposed to each test chemical in duplicate and maintained in CO2 incubators for another 48 hours. Chemical plates were thawed to room temperature and 200x concentrations of treatment groups were prepared. 8-point conentration-reponse curves were made with the highest exposure at 100 uM, followed by half-log dilutions, all in 0.5% DMSO. Each test plate contained variouse controls, induction positive controls (1mM phenobarbital), cytotoxicity positive controls ([…] aflatoxin B1), vehicle controls (0.5% DMSO), and total lysis controls (0.5% DMSO). Cell morphology images were taken using an Essen IncuCyte FLR automated microscope, with six 96-well plates imaged in about 24 minutes. Images were captured and exported and JPEG files. Spent culture media was transfered to black-well plates for the LDH assay, and remaining media was sorted at -80 C for later use. Cells were treated with RLT buffer and frozen until shipped for gene expression analysis. Total RNA was isolated from the cell suspension in 75 uL of Buffer RLT (Qiagen, Germantown, MD 20874) by Quintiles/Expression Analysis (Durham, NC) using a custom isolation procedure. Total RNA from each plate well was transferred to a preamplification plate. Fluidigm's 96.96 Dynamic ArrayTM (Fluidigm, Amsterdam, the Netherlands) technology was used for gene expression analyses by quantitative reverse transcription polymerase chain reaction (qRT-PCR, performed by Quintiles/Expression Analysis, Durham, NC)89. Standard TaqManTM Assays (Applied Biosystems/ThermoFisher Scientific, Foster City, CA) were used to assess the expression of 93 genes selected based on their selectivity and sensitivity to important hepatic receptors known to be modulated by environmental chemicals; importance in human hepatocyte functionality; and hepatotoxicity. […]
Take `O=S1(=O)CCCO1`: the outcome was inactive.
With `CC(C)C(=O)Nc1ccc([N+](=O)[O-])c(C(F)(F)F)c1`, the call was inactive.
With `O=C(NO)C1(NS(=O)(=O)c2ccc(Oc3ccc(F)cc3)cc2)CCOCC1`, the result was inactive.
As for `NC(N)=O`, the outcome was inactive.
Consider `Cc1ncc([C@@H](CCCCCCc2ccc3c(n2)NCCC3)CC(=O)O)cn1`, for which the call was inactive.
Turning to `CCCCCCCCCCCCCCO`, the call was inactive.
`OC[C@H]1O[C@@](CO)(O[C@H]2O[C@H](CO)[C@@H](O)[C@H](O)[C@H]2O)[C@@H](O)[C@@H]1O`: the molecule was classed as inactive.
In the case of `CC[C@H](C)C(=O)O[C@H]1C[C@H](O)C=C2C=C[C@H](C)[C@H](CC[C@@H](O)C[C@@H](O)CC(=O)O)[C@H]21`, the result was inactive.
For the molecule `O=S(=O)(O)c1ccc(N=Nc2c(O)ccc3cc(S(=O)(=O)O)ccc23)cc1`, the molecule was called inactive.
As for `CCCC(CCC)C(=O)O`, the result was inactive.
As for `CCCCCCCC/C=C\CCCCCCCC(=O)OC[C@@H](O)[C@H]1OC[C@H](O)[C@H]1O`, the molecule was classed as inactive.
On to `CCOC(N)=O`, for which the call was inactive.
On the same count and under the same terms, the value for `CCCOc1ccc(S(=O)(=O)N2CCN(CC)CC2)cc1-c1nc2c(CC)n(Cc3ccccn3)nc2c(=O)[nH]1` was “inactive”; that for `Cn1cc[nH]c1=S` was “inactive”.
In general, AC50 refers to the concentration at which the activity in the assay is half-maximal. For `Cc1nccn1-c1ccc(Sc2cccc(C3(C(N)=O)CCOCC3)c2)cc1`, the concentration at half-maximal activity (AC50) is 20.3 µM (active).
For the molecule `Nc1ccn([C@@H]2O[C@H](CO)[C@@H](O)[C@@H]2O)c(=O)n1`, the molecule was classed as inactive.
For `OCc1ccccc1`, the molecule was classed as inactive.
Take `O=C(O)c1cccc(C[C@@H]2COc3ccc(OCc4nc5cc(F)ccc5s4)cc3[C@@H]2O)c1`: the concentration at half-maximal activity (AC50) was 75.6 µM (active).
For the molecule `C[C@]12C=CC(=O)C=C1CC[C@H]1[C@@H]3C[C@@H](O)[C@](O)(C(=O)CO)[C@@]3(C)C[C@H](O)[C@@]12F`, the outcome was inactive.
On to `OCCOCCOCCO`, for which the result was inactive.
For the molecule `CCOc1ccc2[nH]cc(C(=O)NCc3ccccc3)c(=O)c2n1`, the molecule was classed as inactive.
In the case of `C[C@@H](Oc1ccc(CNC(=O)c2cccnc2Oc2ccc3c(c2)OCO3)c(F)c1)C(=O)O`, the outcome was inactive.
Same read-out and setting: the value for `c1ccc2c(c1)-c1cccc3c1c-2cc1ccccc13` was “inactive”.
Regarding `c1ccc(C(O[C@@H]2CCCN(CCc3ccc4c(c3)OCO4)C2)c2ccccc2)cc1`, the half-maximal activity concentration (AC50) was 74.7 µM (active).
With `CCCCCCCCN(C)C`, the call was inactive.
Consider `OC[C@H]1O[C@@H]2O[C@H]3[C@H](O)[C@@H](O)[C@@H](O[C@H]4[C@H](O)[C@@H](O)[C@@H](O[C@H]5[C@H](O)[C@@H](O)[C@@H](O[C@H]6[C@H](O)[C@@H](O)[C@@H](O[C@H]7[C@H](O)[C@@H](O)[C@@H](O[C@H]1[C@H](O)[C@H]2O)O[C@@H]7CO)O[C@@H]6CO)O[C@@H]5CO)O[C@@H]4CO)O[C@@H]3CO`, for which the call was inactive.
With `CCCCCCCCCCCCCCCCOS(=O)(=O)O`, the outcome was inactive.
Same read-out and setting: the value for `Cc1nc(-c2ccccn2)ncc1C(=O)Nn1cc(C)c2cc(F)ccc21` was “inactive”.
Consider `CCN(CC)C(=S)SSC(=S)N(CC)CC`, for which the outcome was inactive.
The same measure, in the same setting: the value for `Cc1ccc(S(=O)(=O)NC(=O)NN2CCCCCC2)cc1` was “inactive”; that for `Cn1c(=O)c2[nH]cnc2n(C)c1=O` was “inactive”; that for `NC(=O)NN=Cc1ccc([N+](=O)[O-])o1` was “inactive”.
As for `CNC(C)=O`, the call was inactive.
As for `CCn1nc(C)c2c1C(=O)NCC(c1ccc(O)cc1)=N2`, the molecule was called inactive.
Consider `COCc1nnc(-c2ccc[n+]([O-])c2)n1-c1c(Cl)c(Cl)cc2[nH]c(=O)c(=O)[nH]c12`, for which the call was inactive.
For `CCCCCCCCCC`, the molecule was called inactive.
Consider `CC1(C)C(=O)N(Cl)C(=O)N1Cl`, for which the molecule was classed as inactive.
As for `CCc1cccc(CC)c1N`, the molecule was called inactive.
As to `C=CCc1cc(S(=O)(=O)c2ccc(O)c(CC=C)c2)ccc1O`, the AC50 is 76.7 µM (active).
For the molecule `COc1cc(C(C)C)c2c(c1)S(=O)(=O)N(COc1cc(=O)n3cccc(OCCN4CCCCC4)c3n1)C2=O`, the AC50 was 19.2 µM (active).

The record behind these values is PubChem BioAssay (EPA / NIEHS).
